High-throughput results deposited in PubChem by Broad Institute.
FGF22 binding = binders of recombinant human FGF22 by thermal shift; Q9HCT0; SYPRO orange fluorescence; percent of sucrose octasulfate shift, DMSO zero; activity (Tm shift, normalised), % at 9.99 µM; actives 1.5% (n = 340,000); AID 651658;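 active = mean Tm shift, scaled 0 neutral to 100 positive control, at about 1.3% or above, every replicate too, limit read from the data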
ERAP1 inh = inhibitors of human ERAP1 aminopeptidase. Q9NZ08. recombinant ERAP1, Leu-AMC fluorescence, 60 min. inhibition, % at 10.7 µM. actives 0.15% (n = 340,000);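 active = mean replicate inhibition of at least 30%, or all replicates individually reaching that 30% level; inactive = mean below 30% and not every replicate reaching it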;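 also: 0% = neutral control wells and 100% = L-leucinethiol positive control wells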
Target sequence (Q9NZ08 whole entry, looked up): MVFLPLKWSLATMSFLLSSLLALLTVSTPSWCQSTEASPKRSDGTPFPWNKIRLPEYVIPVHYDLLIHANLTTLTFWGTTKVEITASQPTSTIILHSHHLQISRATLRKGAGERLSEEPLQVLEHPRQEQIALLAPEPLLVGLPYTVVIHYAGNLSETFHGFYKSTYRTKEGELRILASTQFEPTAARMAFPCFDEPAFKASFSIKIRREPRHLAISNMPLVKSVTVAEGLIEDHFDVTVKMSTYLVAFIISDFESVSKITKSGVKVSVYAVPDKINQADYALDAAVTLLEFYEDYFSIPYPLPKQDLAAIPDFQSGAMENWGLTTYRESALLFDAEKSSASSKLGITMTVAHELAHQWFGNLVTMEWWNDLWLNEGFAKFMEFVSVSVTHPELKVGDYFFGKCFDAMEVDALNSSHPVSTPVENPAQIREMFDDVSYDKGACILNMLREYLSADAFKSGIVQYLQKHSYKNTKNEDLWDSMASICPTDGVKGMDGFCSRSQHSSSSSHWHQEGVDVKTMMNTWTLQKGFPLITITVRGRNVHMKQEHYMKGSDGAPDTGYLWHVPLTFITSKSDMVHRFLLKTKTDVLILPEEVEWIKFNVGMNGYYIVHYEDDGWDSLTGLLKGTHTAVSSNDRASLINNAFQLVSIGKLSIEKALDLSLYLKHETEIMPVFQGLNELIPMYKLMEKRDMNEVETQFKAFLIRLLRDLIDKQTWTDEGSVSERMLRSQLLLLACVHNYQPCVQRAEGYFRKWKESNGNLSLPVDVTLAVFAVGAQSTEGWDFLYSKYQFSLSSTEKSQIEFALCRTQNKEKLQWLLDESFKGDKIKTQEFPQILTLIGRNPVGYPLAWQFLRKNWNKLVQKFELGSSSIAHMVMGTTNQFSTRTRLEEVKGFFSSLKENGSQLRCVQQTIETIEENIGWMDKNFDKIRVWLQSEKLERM
Casp6 inh = blocks human caspase-6 cleavage activity. inhibition, % at 12.5 µM. actives 0.53% (n = 350,000). purified caspase-6, Z-VEID-R110 cleavage fluorescence. P55212;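 active = mean inhibition across replicates at least about 35%, with every replicate also reaching that limit, limit read from the data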;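 also: 0% = median of neutral control wells and 100% = no fluorescence left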
SIRT5 inh = inhibitors of human sirtuin-5 desuccinylase. Purified SirT5, succinyl-peptide AMC, trypsin-coupled fluorescence. inhibition, % at 15 µM. Q9NXA8. actives 1.1% (n = 330,000); in the data active = inhibition above about 15%
The depositor's hits bear a star. Rows were chosen to be rich in hits. Some 3.1% of all compounds tested hit in one or more screens of this group.

Results for COc1ccc2c3c(n(C)c2c1)[C@H](CO)N(C(C)=O)CC31CCN(S(=O)(=O)c2ccccc2)CC1 ?
FGF22 binding: -0.1; ERAP1 inh: -1.6

Results for C[C@H]1CN([C@@H](C)CO)C(=O)c2cc(C#CCN(C)C)cnc2O[C@H]1CN(C)C(=O)c1cccc(F)c1 ?
FGF22 binding: -0.3; ERAP1 inh: -2.2; Casp6 inh: -0.6; SIRT5 inh: -0.6

How did C[C@H](CO)N1C[C@H](C)[C@H](CN(C)Cc2ccccc2)Oc2ncc(C#Cc3cccnc3)cc2C1=O do in these assays?
FGF22 binding: -0.1; ERAP1 inh: 0.9; Casp6 inh: 0.5; SIRT5 inh: 5.0

What do the screens show for `C[C@@H]1CCCCO[C@H](CN(C)Cc2ccc(C(F)(F)F)cc2)[C@@H](C)CN([C@@H](C)CO)C(=O)c2cc(NS(=O)(=O)c3ccc(F)cc3)ccc2O1`?
FGF22 binding: -0.8; ERAP1 inh: -0.4; Casp6 inh: 3.2; SIRT5 inh: 19.5*

How did CC(Nc1ccc(F)cc1)=[N+](C)CCNS(=O)(=O)c1ccc(Cl)cc1 do in these assays?
FGF22 binding: -0.3; ERAP1 inh: 38.5*; Casp6 inh: 4.0; SIRT5 inh: 1.4

Results for COc1cc(CNC(=O)Nc2nc(C(N)c3ccccc3)cs2)cc(OC)c1OC (stereo not given) ?
FGF22 binding: 0.0; ERAP1 inh: -0.2; Casp6 inh: 4.0; SIRT5 inh: 21.1*

Results for COc1cccc(CN2CCN(Cc3cc4ccccc4[nH]3)CC2CCO)c1 (stereo not given) ?
FGF22 binding: -0.2; ERAP1 inh: -1.7; Casp6 inh: 0.7; SIRT5 inh: -0.7

How did O=C(CN1CCN(S(=O)(=O)c2ccc(Br)cc2)CC1)N/N=C/c1ccc(Cl)c([N+](=O)[O-])c1 do in these assays?
FGF22 binding: 0.1; ERAP1 inh: -1.4; Casp6 inh: -1.1; SIRT5 inh: -0.6

What do the screens show for `Cc1nn(C)c(Cl)c1CN1CCC(CO)(CCOc2ccccc2)CC1`?
FGF22 binding: 43.9*; ERAP1 inh: -1.6; Casp6 inh: -1.5; SIRT5 inh: 1.8

How did O=C(O)c1ccc(C2SCC(=O)N2Cc2ccco2)cc1 (stereo not given) do in these assays?
FGF22 binding: 1.5*; ERAP1 inh: 2.7; Casp6 inh: 0.6; SIRT5 inh: -2.6

Results for O=C(NC1CCCCC1)[C@@H]1[C@@H](CO)[C@@H]2Cn3c(cccc3=O)[C@H]1N2CC1CCCCC1 ?
ERAP1 inh: 2.1; Casp6 inh: 1.4; SIRT5 inh: 19.0*

What do the screens show for `C[C@H](CO)N1C[C@H](C)[C@H](CN(C)C(=O)Nc2cccc3ccccc23)Oc2c(NC(=O)Nc3ccc(F)cc3)cccc2C1=O`?
FGF22 binding: -0.8; ERAP1 inh: -2.3; Casp6 inh: 1.3; SIRT5 inh: 4.6

Results for O=C(c1cc2nc(-c3ccccc3)cc(-c3ccccc3)n2n1)N1CCCC1 ?
FGF22 binding: 0.2; ERAP1 inh: 4.4; Casp6 inh: 3.4; SIRT5 inh: 1.6

Results for COc1cccc(CN2[C@H](CO)[C@@H](c3ccccc3)C23CN(C(=O)C2CCC2)C3)c1 ?
ERAP1 inh: 3.7; Casp6 inh: 1.3; SIRT5 inh: 24.0*

What do the screens show for `C[C@H](CO)N1C[C@H](C)[C@H](CN(C)Cc2ccc(C(F)(F)F)cc2)OCCCC[C@H](C)Oc2ccc(NS(=O)(=O)c3ccc(F)cc3)cc2C1=O`?
FGF22 binding: -1.0; ERAP1 inh: -0.4; Casp6 inh: -0.3; SIRT5 inh: 17.4*

How did CCOC(=O)C1(CC2CC2)CCN(Cc2cn[nH]c2-c2cccc(F)c2)CC1 do in these assays?
FGF22 binding: 44.1*; ERAP1 inh: -2.0; Casp6 inh: 2.6; SIRT5 inh: 17.1*

What do the screens show for `C[C@@H]1CN([C@@H](C)CO)C(=O)c2cc(NS(=O)(=O)c3ccc(F)cc3)ccc2O[C@H]1CN(C)S(=O)(=O)c1cccs1`?
FGF22 binding: 0.0; ERAP1 inh: -2.9; Casp6 inh: 1.9; SIRT5 inh: 0.2

How did CC(C)[C@H](NC(N)=O)C(=O)Nc1ccc(Oc2ccccc2)cc1 do in these assays?
FGF22 binding: 43.3*; ERAP1 inh: -3.5; Casp6 inh: -1.0; SIRT5 inh: 0.0

How did O=C(COc1cccc(F)c1)Nc1nc(-c2ccccn2)cs1 do in these assays?
FGF22 binding: 43.7*; ERAP1 inh: 5.1; Casp6 inh: 2.3

What do the screens show for `CCOC(=O)CC(=O)CSc1ccc2nnc(-c3ccccc3)n2n1`?
FGF22 binding: 0.0; ERAP1 inh: 1.5; Casp6 inh: -0.1; SIRT5 inh: 8.1

What do the screens show for `C[C@H](CO)N1C[C@H](C)[C@H](CN(C)Cc2ccc(C(F)(F)F)cc2)Oc2c(NC(=O)c3ccc(-c4nccs4)cc3)cccc2C1=O`?
FGF22 binding: 0.1; ERAP1 inh: 0.3; Casp6 inh: 4.6; SIRT5 inh: 15.7*

How did C/C(=N\NC(N)=O)c1ccc(-n2ccnc2)cc1 do in these assays?
FGF22 binding: 0.2; ERAP1 inh: -0.4; Casp6 inh: -2.9; SIRT5 inh: 21.8*

Results for Cc1cc(C(=O)N/N=C/c2cc(Br)c(Br)o2)n[nH]1 ?
FGF22 binding: -0.1; ERAP1 inh: -3.9; Casp6 inh: 54.3*; SIRT5 inh: -4.4

How did O=C([C@@H]1[C@@H](CO)[C@@H]2Cn3c(cccc3=O)[C@@H]2N1CC1CCCC1)N1CCOCC1 do in these assays?
FGF22 binding: -0.2; ERAP1 inh: 1.8; Casp6 inh: 1.1; SIRT5 inh: 5.3

What do the screens show for `C[C@@H]1CN([C@H](C)CO)S(=O)(=O)c2ccc(C#CC3CC3)cc2O[C@@H]1CN(C)Cc1ccc(F)cc1`?
FGF22 binding: 0.0; ERAP1 inh: 2.2; Casp6 inh: -0.8; SIRT5 inh: 11.7

What do the screens show for `COC(=O)c1ccc(N=Cc2c(C(F)(F)F)[nH][nH]c2=O)cc1`?
FGF22 binding: 43.4*; ERAP1 inh: -3.1; Casp6 inh: -3.9; SIRT5 inh: -2.4

How did C/C=C/c1ccc([C@@H]2[C@H](CO)N(C(=O)CN(C)C)C23CN(C(=O)C2CCCCC2)C3)cc1 do in these assays?
ERAP1 inh: 1.1; Casp6 inh: -1.1; SIRT5 inh: -2.3

What do the screens show for `COCC(=O)N(C[C@H]1N[C@H](CO)[C@@H]1c1ccc(-c2cncnc2)cc1)C(C)C`?
ERAP1 inh: 2.1; Casp6 inh: -5.6; SIRT5 inh: -1.2

Results for CCCC#Cc1ccc2c(c1)O[C@@H](CN(C)CC1CCOCC1)[C@@H](C)CN([C@H](C)CO)S2(=O)=O ?
FGF22 binding: -0.1; ERAP1 inh: -2.5; Casp6 inh: -3.2; SIRT5 inh: 6.6

Results for Cc1cccc(C)c1-n1cccc1/C=C1\SC(=S)N(c2cccc(C(=O)O)c2)C1=O ?
ERAP1 inh: -77.3; Casp6 inh: 37.5*; SIRT5 inh: 12.1

How did CO[C@@H]1CN(C)C(=O)c2cc(NC(=O)c3ccc(F)cc3)ccc2OC[C@H](C)N(C(=O)c2ccc(F)cc2)C[C@@H]1C do in these assays?
FGF22 binding: -0.1; ERAP1 inh: 2.8; Casp6 inh: -1.6; SIRT5 inh: -4.2
